Data on 30 sequences can be found in publication PMC9838217, “Structure of SALL4 zinc finger domain reveals link between AT-rich DNA binding and Okihiro syndrome”.

Holding throughout (experiment): HT-SELEX; high values mean tight binding
Details in all cases: protein: recombinant; vector His6-GST; dsDNA, one strand shown

Assay [1] has as its target T1, SALL4 ZFC4 WT (HT-SELEX) (Mus musculus, UniProt Q8BX22 870-940).
T1 sequence: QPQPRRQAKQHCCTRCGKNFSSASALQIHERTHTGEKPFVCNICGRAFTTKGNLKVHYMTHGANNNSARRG
The method, boiled down: (§1)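 Binding signal is expressed as fold change in each canonical k-mer's read fraction over the initial random library. To obtain it, 1 µg of purified recombinant mouse SALL4 zinc finger cluster 4 (residues 870–940) was incubated for 10 min at room temperature with library DNA (1.5 µg first cycle, 200 ng later cycles) in 100 µl of 10 mM Tris–HCl pH 7.5, 50 mM NaCl, poly(dI-dC) and DTT. Ni2+ bead-captured complexes went through washing, PCR amplification and reselection for up to 6 cycles, in triplicate, before MiSeq sequencing and scanning for 6-mers.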

Assay [2] deals with T2, SALL4 ZFC4 R900W (HT-SELEX) (Mus musculus, UniProt Q8BX22 870-940, R900W).
T2 sequence: T1 sequence with R31W
The procedure, abridged:
as §1

The target in assay [3] is T3, SALL4 ZFC4 G921D (HT-SELEX) (Mus musculus, UniProt Q8BX22 870-940, G921D).
T3 sequence: T1 sequence with G52D
The method, boiled down:
as §1

Positions count from the first letter of the chain named.

Take CATGGG: the binding signal in assay [1] stood at 0.477 ± 0.0485 fold-change vs cycle 0; in assay [2], 0.543 ± 0.0349 fold-change vs cycle 0; in assay [3] it was 0.645 ± 0.0616 fold-change vs cycle 0.

With AGTAAT, the binding signal in assay [1] amounted to 2.39 ± 0.144 fold-change vs cycle 0; in assay [2], 2.3 ± 0.183 fold-change vs cycle 0; in assay [3] it was 1.99 ± 0.219 fold-change vs cycle 0.

For AAAATA, the binding signal in assay [1] worked out at 3.77 ± 0.346 fold-change vs cycle 0; in assay [2], 2.25 ± 0.159 fold-change vs cycle 0; in assay [3], 1.96 ± 0.218 fold-change vs cycle 0.

In the case of ACAATC, the figures for the binding signal in assay [1], in assay [2] and in assay [3] were 1.25 ± 0.051 fold-change vs cycle 0, 1.38 ± 0.0687 fold-change vs cycle 0 and 1.36 ± 0.0869 fold-change vs cycle 0, respectively.

As to AAACCC, the binding signal stood at 0.691 ± 0.0592 fold-change vs cycle 0 in assay [1], 0.77 ± 0.0294 fold-change vs cycle 0 in assay [2] and 0.845 ± 0.0633 fold-change vs cycle 0 in assay [3].

With AGGTTC, the binding signal in assay [1] amounted to 0.828 ± 0.0497 fold-change vs cycle 0; in assay [2], 0.972 ± 0.0561 fold-change vs cycle 0; in assay [3], 1.02 ± 0.0282 fold-change vs cycle 0.

As for GGTTAC, the binding signal in assay [1] worked out at 0.891 ± 0.0455 fold-change vs cycle 0; in assay [2] it was 1.05 ± 0.0396 fold-change vs cycle 0; in assay [3], 1.01 ± 0.0443 fold-change vs cycle 0.

In the case of ATTCAG, the values for the binding signal in assay [1], in assay [2] and in assay [3] were 1.31 ± 0.0442 fold-change vs cycle 0, 1.44 ± 0.0342 fold-change vs cycle 0 and 1.36 ± 0.0925 fold-change vs cycle 0, respectively.

With AATTGC, the binding signal was 0.939 ± 0.042 fold-change vs cycle 0 in assay [1], 0.962 ± 0.0218 fold-change vs cycle 0 in assay [2] and 1.04 ± 0.0209 fold-change vs cycle 0 in assay [3].

With ACAGTC, the results for the binding signal in assay [1], in assay [2] and in assay [3] were 0.718 ± 0.0285 fold-change vs cycle 0, 0.8733 ± 0.00718 fold-change vs cycle 0 and 0.889 ± 0.0202 fold-change vs cycle 0, respectively.

On to ATAGCC, for which the binding signal in assay [1] was 0.53 ± 0.0341 fold-change vs cycle 0; in assay [2], 0.6236 ± 0.00564 fold-change vs cycle 0; in assay [3], 0.747 ± 0.062 fold-change vs cycle 0.

On to ACTAAA, for which the binding signal turned out to be 1.81 ± 0.0352 fold-change vs cycle 0 in assay [1], 1.9 ± 0.121 fold-change vs cycle 0 in assay [2] and 1.69 ± 0.128 fold-change vs cycle 0 in assay [3].

AAAAAA: the figures for the binding signal in assay [1], in assay [2] and in assay [3] were 2.68 ± 0.235 fold-change vs cycle 0, 1.98 ± 0.146 fold-change vs cycle 0 and 1.76 ± 0.185 fold-change vs cycle 0, respectively.

As to AATTAG, the values for the binding signal in assay [1], in assay [2] and in assay [3] were 1.92 ± 0.0642 fold-change vs cycle 0, 1.97 ± 0.0604 fold-change vs cycle 0 and 1.75 ± 0.104 fold-change vs cycle 0, respectively.

Take CCTACC: the values for the binding signal in assay [1], in assay [2] and in assay [3] were 0.45 ± 0.0245 fold-change vs cycle 0, 0.53 ± 0.00975 fold-change vs cycle 0 and 0.625 ± 0.0741 fold-change vs cycle 0, respectively.

Regarding GGGTAA, the binding signal turned out to be 0.818 ± 0.0379 fold-change vs cycle 0 in assay [1], 0.955 ± 0.0325 fold-change vs cycle 0 in assay [2] and 0.918 ± 0.0131 fold-change vs cycle 0 in assay [3].

With CAATGA, the binding signal came out at 1.32 ± 0.056 fold-change vs cycle 0 in assay [1], 1.47 ± 0.0677 fold-change vs cycle 0 in assay [2] and 1.4 ± 0.0741 fold-change vs cycle 0 in assay [3].

On to ACCACT, for which the binding signal in assay [1] was determined as 0.783 ± 0.0402 fold-change vs cycle 0; in assay [2], 0.885 ± 0.0293 fold-change vs cycle 0; in assay [3] it was 0.93 ± 0.0313 fold-change vs cycle 0.

As for CTCGAC, the figures for the binding signal in assay [1], in assay [2] and in assay [3] were 0.348 ± 0.0179 fold-change vs cycle 0, 0.396 ± 0.0285 fold-change vs cycle 0 and 0.539 ± 0.0655 fold-change vs cycle 0, respectively.

Regarding GGTGAA, the results for the binding signal in assay [1], in assay [2] and in assay [3] were 0.8 ± 0.0301 fold-change vs cycle 0, 0.905 ± 0.0496 fold-change vs cycle 0 and 0.952 ± 0.0511 fold-change vs cycle 0, respectively.

In the case of GAATAA, the binding signal in assay [1] came to 2.13 ± 0.0471 fold-change vs cycle 0; in assay [2], 2.1 ± 0.122 fold-change vs cycle 0; in assay [3], 1.82 ± 0.178 fold-change vs cycle 0.

Consider ACTGTA, for which the binding signal in assay [1] was 1.35 ± 0.031 fold-change vs cycle 0; in assay [2] it was 1.49 ± 0.0592 fold-change vs cycle 0; in assay [3] it was 1.38 ± 0.111 fold-change vs cycle 0.

Take CCATAA: the binding signal in assay [1] came out at 1.51 ± 0.0387 fold-change vs cycle 0; in assay [2], 1.36 ± 0.0383 fold-change vs cycle 0; in assay [3] it was 1.28 ± 0.051 fold-change vs cycle 0.

Consider CAAACG, for which the figures for the binding signal in assay [1], in assay [2] and in assay [3] were 0.563 ± 0.00697 fold-change vs cycle 0, 0.704 ± 0.014 fold-change vs cycle 0 and 0.777 ± 0.055 fold-change vs cycle 0, respectively.

For CGGTGA, the binding signal in assay [1] came out at 0.364 ± 0.0107 fold-change vs cycle 0; in assay [2], 0.421 ± 0.0161 fold-change vs cycle 0; in assay [3], 0.548 ± 0.0673 fold-change vs cycle 0.

In the case of ACACCG, the binding signal was found to be 0.325 ± 0.0278 fold-change vs cycle 0 in assay [1], 0.384 ± 0.0241 fold-change vs cycle 0 in assay [2] and 0.5 ± 0.0673 fold-change vs cycle 0 in assay [3].

For the sequence GGGGGA, the figures for the binding signal in assay [1], in assay [2] and in assay [3] were 0.31 ± 0.0219 fold-change vs cycle 0, 0.349 ± 0.0327 fold-change vs cycle 0 and 0.439 ± 0.0654 fold-change vs cycle 0, respectively.

As to ATCATC, the binding signal in assay [1] was determined as 1.5 ± 0.034 fold-change vs cycle 0; in assay [2] it was 1.56 ± 0.0669 fold-change vs cycle 0; in assay [3], 1.49 ± 0.0918 fold-change vs cycle 0.

Turning to AATACA, the binding signal in assay [1] worked out at 2.08 ± 0.131 fold-change vs cycle 0; in assay [2] it was 1.92 ± 0.0574 fold-change vs cycle 0; in assay [3], 1.74 ± 0.0979 fold-change vs cycle 0.

Consider CTTCGA, for which the binding signal in assay [1] is 0.707 ± 0.0176 fold-change vs cycle 0; in assay [2], 0.789 ± 0.0144 fold-change vs cycle 0; in assay [3], 0.875 ± 0.0344 fold-change vs cycle 0.
